Experimental data: PubChem BioAssay (Tox21)
Records with an inconclusive call do not appear. Active and inactive are the calls of the source. Unless noted, calls follow the shape of the dose curve; as a rule, active = well fitted curve in the direction sought with a large enough effect in the repeat runs; inconclusive = weak or mixed curves; inactive = no such curve, though single readings can be large; an effect the other way counts as inactive or inconclusive.

Assays:
[1] = qHTS assay to identify small molecule antagonists of the retinoid-related orphan receptor gamma (ROR-gamma) signaling pathway - cell viability counter screen (AID 1159520); also: nearly all actives have a fitted effect of over 50% in size; as to activity, negative = cytotoxicity: % is scaled to controls: 0 for no effect and ±100 for the full control effect
In short: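 Tet-on ROR gamma CHO cells were given compounds for 2 hr, then doxycycline hyclate at 1 uM final, and incubated 16 hr at 37 C. Viability was measured as ATP content by CellTiter-Glo luminescence.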

[2] = molecular target: Nuclear receptor ROR-gamma (Homo sapiens) (UniProt P51449); test: qHTS assay to identify small molecule antagonists of the retinoid-related orphan receptor gamma (ROR-gamma) signaling pathway (AID 1159521; also: nearly all actives have a fitted effect of over 50% in size;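 as to activity change, negative = inhibition: CHO cells with doxycycline inducible ROR-gamma driving an RORE luciferase reporter; top concentration of the series differs between compounds; % is scaled to controls: 0 for no effect and ±100 for the full control effect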)
In short: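 Tet-on ROR-gamma CHO cells with ROR response element-luciferase reporter; compounds added 2 hr before 1 uM doxycycline induction, then 16 hr at 37 C. Antagonism scored as decreased ONE-Glo luminescence.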

[3] = qHTS assay to identify small molecule agonists of the AP-1 signaling pathway - cell viability counter screen (AID 1159525; calls by dose curve; also: nearly all actives have a fitted effect of over 55% in size)
In short: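 Same-well cytotoxicity counter screen of the Tox21 10K library in ME-180 cells. The readout is ATP-dependent luminescence after 5 h compound treatment. Data are normalised to DMSO and tetra n-octyl ammonium bromide controls.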

[4] = qHTS assay to identify small molecule agonists of the AP-1 signaling pathway (AID 1159526; calls by dose curve; as to activation: % is scaled to controls: 0 for no effect and ±100 for the full control effect)
[5] = molecular target: Retinoic acid receptor RXR-alpha (Homo sapiens) (UniProt P19793); test: qHTS assay to identify small molecule agonists of the RXR signaling pathway (AID 1159527; calls by dose curve; also: nearly all actives have a fitted effect of over 35% in size; as to activation: % is scaled to controls: 0 for no effect and ±100 for the full control effect)
In short: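 GeneBLAzer RXR-alpha-UAS-bla HEK 293T cells in 2% charcoal-stripped FBS medium were exposed to compounds for 16 hr at 37 C in agonist mode. Beta-lactamase reporter read as 460/530 nm FRET ratio after 2 hr substrate loading.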

[6] = qHTS assay to identify small molecule agonists of the RXR signaling pathway - cell viability counter screen (AID 1159529); also: nearly all actives have a fitted effect of over 50% in size
In short: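 RXR-alpha-UAS-bla HEK 293T cells in medium with 2% charcoal-stripped FBS were pre-incubated 5 hr, then compound-treated 16 hr at 37 C. Viability was read by CellTiter-Glo luminescence in the same wells as the beta-lactamase assay, with tetraoctyl ammonium bromide as positive control.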

[7] = qHTS assay to identify small molecule antagonists of the retinoid acid receptor (RAR) signaling pathway - cell viability counter screen (AID 1159551); also: nearly all actives have a fitted effect of over 35% in size
In short: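 Viability of C3RL4 cells is quantified from ATP by luminescence after 6 h treatment at 37 C with compounds and 1 uM retinol.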

[8] = qHTS assay to identify small molecule antagonists of the retinoic acid receptor (RAR) signaling pathway (AID 1159552; also: nearly all actives have a fitted effect of over 50% in size)
In short: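 Retinol signaling pathway inhibitors screened in C3RL4 RARE-luciferase reporter cells seeded overnight at 37 C, then compounds added with 1 uM (final) retinol as pathway substrate. After 6 hr at 37 C, luciferase luminescence read after 30 min at room temperature.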

[9] = qHTS assay to identify small molecule agonists of the vitamin D receptor (VDR) signaling pathway - cell viability counter screen (AID 743224); also: nearly all actives have a fitted effect of over 50% in size
In short: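 In parallel with the bla FRET readout, cytotoxicity toward VDR-bla cells after 16 h compound exposure was assessed by CellTiter-Glo, with luminescence recorded after a 30 min room-temperature incubation.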

[10] = qHTS assay to identify small molecule antagonists of the vitamin D receptor (VDR) signaling pathway - cell viability counter screen (AID 743225); also: nearly all actives have a fitted effect of over 50% in size
In short: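 VDR-UAS-bla HEK 293T cells were plated and incubated 4 h at 37C, then dosed with compound plus 3 nM (final) 1-alpha,25-dihydroxyvitamin D3 for 16 h. After the 2 h beta-lactamase read, viability in the same wells was read as CellTiter-Glo luminescence after 30 min at room temperature.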
Potency is read from the fitted curve at half-maximal effect.

Sequence of Retinoic acid receptor RXR-alpha (Homo sapiens) (P19793 whole entry, looked up): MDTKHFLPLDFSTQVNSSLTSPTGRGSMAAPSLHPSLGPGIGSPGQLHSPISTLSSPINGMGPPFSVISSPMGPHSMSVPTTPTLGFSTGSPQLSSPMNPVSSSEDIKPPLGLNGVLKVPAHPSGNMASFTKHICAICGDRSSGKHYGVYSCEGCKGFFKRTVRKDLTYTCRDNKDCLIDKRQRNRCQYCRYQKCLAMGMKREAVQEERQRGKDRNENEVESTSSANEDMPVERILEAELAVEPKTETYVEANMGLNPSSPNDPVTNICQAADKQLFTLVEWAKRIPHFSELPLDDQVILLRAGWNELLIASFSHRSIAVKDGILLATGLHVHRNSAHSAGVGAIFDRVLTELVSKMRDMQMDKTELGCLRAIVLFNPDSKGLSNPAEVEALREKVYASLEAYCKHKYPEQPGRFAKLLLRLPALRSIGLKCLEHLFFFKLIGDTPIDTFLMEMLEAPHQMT

CCCC(C)C=O (configuration not stated)
inactive: Potency [1] | Potency [2] | Potency [3] | Potency [4] | Potency [5] | Potency [6] | Potency [7]

Clc1ccc2c(Cl)ccnc2c1
inactive: Potency [1] | Potency [2] | Potency [3] | Potency [4] | Potency [5] | Potency [6] | Potency [7] | Potency [8]

O=[N+]([O-])c1ccc(CO)cc1
inactive: Potency [1] | Potency [2] | Potency [3] | Potency [4] | Potency [5] | Potency [6] | Potency [7]

C=CC(C)(C)O
inactive: Potency [1] | Potency [2] | Potency [3] | Potency [4] | Potency [5] | Potency [6] | Potency [7]

COc1c(Br)cc(Br)c(C)c1Br
inactive: Potency [9] | Potency [10] | Potency [1] | Potency [2] | Potency [3] | Potency [4] | Potency [5] | Potency [6] | Potency [7]

C/C=C/C(=O)OCC(C)C
active: Potency [4] 54.9 µM
inactive: Potency [1] | Potency [2] | Potency [3] | Potency [6] | Potency [7]

Cc1ccc2n[nH]nc2c1
inactive: Potency [1] | Potency [2] | Potency [3] | Potency [4] | Potency [5]

CC1CCC(C(C)(C)O)CC1 (configuration not stated)
inactive: Potency [1] | Potency [2] | Potency [3] | Potency [4] | Potency [5] | Potency [6] | Potency [7]

CC(CC(C)(C)C)CC(C)(C)CC(C)(C)C (configuration not stated)
inactive: Potency [1] | Potency [2] | Potency [3] | Potency [4] | Potency [6] | Potency [7]

COc1cc(OC)nc(NC(=O)NS(=O)(=O)Nc2ccccc2C(=O)N(C)C)n1
inactive: Potency [1] | Potency [2] | Potency [3] | Potency [4] | Potency [5] | Potency [6] | Potency [7]

c1ccc2c(c1)-c1ccc3ccc4cccc5cc-2c1c3c45
inactive: Potency [1] | Potency [2] | Potency [3] | Potency [7]

Nc1ccc(Cl)c([N+](=O)[O-])c1
inactive: Potency [1] | Potency [3] | Potency [5] | Potency [6] | Potency [7] | Potency [8]
active: Potency [2] 38.6 µM

Cc1ccc(C=O)cc1
inactive: Potency [1] | Potency [2] | Potency [3] | Potency [5] | Potency [7]

Cc1c[nH]c(=O)[nH]c1=O
inactive: Potency [1] | Potency [2] | Potency [3] | Potency [4] | Potency [6] | Potency [7] | Potency [8]

CN(C)CCOc1ccc(/C(=C(/CCCl)c2ccccc2)c2ccccc2)cc1
active: Potency [9] 12.9 µM | Potency [10] 12.9 µM | Potency [1] 51 µM | Potency [2] 22.8 µM | Potency [3] 36.4 µM | Potency [6] 18.3 µM | Potency [7] 51 µM

CC(=O)Nc1ccc(N=Nc2cc(C)ccc2O)cc1
inactive: Potency [1] | Potency [2] | Potency [3] | Potency [6] | Potency [7]

[Cl][Dy]([Cl])[Cl]
inactive: Potency [1] | Potency [2] | Potency [3] | Potency [6] | Potency [7]

O=C(NCc1ncc(C(F)(F)F)cc1Cl)c1c(Cl)cccc1Cl
inactive: Potency [1] | Potency [3] | Potency [4] | Potency [7]
active: Potency [2] 12.2 µM

CCOC(=O)C1=NN(c2ccc(Cl)cc2Cl)C(C)(C(=O)OCC)C1 (configuration not stated)
inactive: Potency [1] | Potency [3] | Potency [5] | Potency [6] | Potency [7] | Potency [8]
active: Potency [2] 30.6 µM

C=CC(=O)OCCOC1C2CCC1C1CC=CC12 (configuration not stated)
inactive: activity, negative = cytotoxicity [1] 1.32% [at 19 µM] | activity change, negative = inhibition [2] 0.993% [at 19 µM] | viability change, negative = cytotoxic [3] -20.2% [at 15.8 µM] | activation [4] -3.6% [at 15.8 µM] | activity change, negative = cytotoxicity [6] -24% [at 15.8 µM] | activity change, negative = cytotoxicity [7] -0.0183% [at 19 µM]

C=COCCCC
inactive: Potency [1] | Potency [2] | Potency [3] | Potency [4] | Potency [6] | Potency [7] | Potency [8]

NCc1ccco1
inactive: Potency [1] | Potency [2] | Potency [3] | Potency [5] | Potency [7]

CC(O)(c1ccc(Cl)cc1)c1ccc(Cl)cc1
inactive: Potency [1] | Potency [2]
active: Potency [3] 54.9 µM | Potency [6] 38.9 µM | Potency [8] 61.1 µM

Nc1ccc2c(S(=O)(=O)O)cccc2c1S(=O)(=O)O
inactive: Potency [1] | Potency [2] | Potency [3] | Potency [5] | Potency [7] | Potency [8]

CCCCCCCCCCCCCCCCC(C(=O)O)C(O)(CC(=O)O)C(=O)O (configuration not stated)
inactive: Potency [1] | Potency [2] | Potency [7] | Potency [8]
active: Potency [9] 26.6 µM | Potency [3] 21.3 µM | Potency [6] 19 µM

CN1CCN(C)CC1
inactive: Potency [1] | Potency [2] | Potency [3] | Potency [5] | Potency [6] | Potency [7] | Potency [8]

CCCCCCCCCCCC(=O)Cl
inactive: Potency [1] | Potency [2] | Potency [3] | Potency [7] | Potency [8]

c1ccc2occc2c1
inactive: Potency [1] | Potency [2] | Potency [3] | Potency [7]
active: Potency [9] 49 µM | Potency [5] 12.3 µM

N#CCCOCCC#N
inactive: Potency [1] | Potency [2] | Potency [3] | Potency [5] | Potency [6] | Potency [7] | Potency [8]

N#Cc1ccc(C/C(=N/NC(=O)Nc2ccc(OC(F)(F)F)cc2)c2cccc(C(F)(F)F)c2)cc1
inactive: Potency [1] | Potency [2] | Potency [3] | Potency [7]

C=C[Si](C)(C)Cl
inactive: activity, negative = cytotoxicity [1] 5.94% [at 8.39 µM] | activity change, negative = inhibition [2] -27.2% [at 8.39 µM] | viability change, negative = cytotoxic [3] -3.04% [at 6.97 µM] | activation [5] 0.333% [at 6.98 µM] | activity change, negative = cytotoxicity [7] -1.54% [at 8.39 µM] | activity, negative = inhibition [8] 83.8% [at 8.39 µM]
